Test results from PubChem BioAssay.

What was measured:
[1] = target: Tumor necrosis factor receptor superfamily member 10B (Homo sapiens) (UniProt O14763); assay: viability loss of caspase-8 NB7 cells with TRAIL – with/without TRAIL, luminescence panel, confirmation (AID 651596); conditions: NB7 neuroblastoma + caspase-8, TRAIL sensitization, NB7 Caspase-8, with TRAIL, mean of runs, at 10 µM, stronger effect = higher value
[2] = as above; conditions: NB7 neuroblastoma + caspase-8, without TRAIL, NB7 Caspase-8, without TRAIL, mean of runs, at 10 µM
[3] = target: Tumor necrosis factor receptor superfamily member 10B (Homo sapiens) (UniProt O14763); assay: compound enhancement of TRAIL-induced cell killing – NB7 cells plus caspase-8, luminescence, panel, dose response (AID 652002); conditions: NB7 neuroblastoma +caspase-8, TRAIL sensitization, luminescence viability, NB7+Caspase-8, with TRAIL, run 1; at 12.5 µM (top of the series)
[4] = target: Tumor necrosis factor receptor superfamily member 10B (Homo sapiens) (UniProt O14763); assay: as above; conditions: NB7 neuroblastoma +caspase-8, TRAIL sensitization, luminescence viability, NB7+Caspase-8, with TRAIL, run 2; at 12.5 µM (top of the series)
[5] = as above; conditions: NB7 neuroblastoma +caspase-8, no TRAIL, compound-alone cytotoxicity counter-screen, luminescence viability, NB7+Caspase-8, run 1; at 12.5 µM (top of the series) unless noted
[6] = as above; conditions: NB7 neuroblastoma +caspase-8, no TRAIL, compound-alone cytotoxicity counter-screen, luminescence viability, NB7+Caspase-8, run 2; at 12.5 µM (top of the series) unless noted

Sequence of Tumor necrosis factor receptor superfamily member 10B (Homo sapiens) (O14763 whole entry, looked up): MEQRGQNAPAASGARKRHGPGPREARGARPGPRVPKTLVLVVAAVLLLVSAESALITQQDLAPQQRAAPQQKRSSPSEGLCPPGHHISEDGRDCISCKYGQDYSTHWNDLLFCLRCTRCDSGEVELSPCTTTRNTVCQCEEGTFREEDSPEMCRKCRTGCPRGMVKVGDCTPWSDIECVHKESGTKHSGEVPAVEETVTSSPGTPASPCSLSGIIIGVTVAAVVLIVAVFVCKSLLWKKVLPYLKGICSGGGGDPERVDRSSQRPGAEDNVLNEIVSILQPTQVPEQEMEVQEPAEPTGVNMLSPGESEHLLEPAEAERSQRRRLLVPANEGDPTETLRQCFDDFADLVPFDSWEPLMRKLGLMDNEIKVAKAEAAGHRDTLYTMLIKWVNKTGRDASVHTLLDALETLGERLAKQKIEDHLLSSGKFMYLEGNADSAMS

| SMILES | activity [1] [%] | activity [2] [%] | activity, % sensitization [3] [%] | activity, % sensitization [4] [%] | activity, % sensitization [5] [%] | activity, % sensitization [6] [%] |
| --- | --- | --- | --- | --- | --- | --- |
| Cc1cccc(/C=N/Nc2nncc3ccccc23)c1 | 80.9 | 69.2 |  |  |  |  |
| COc1ccc(N2C(N)=NC(N)=NC2(C)C)cc1 | 78.6 | 86.5 |  |  |  |  |
| Cc1ccnc(NC(=O)Nc2ccc3c(c2)OCO3)c1 | 51 | 41 | 40.8 | 17 | 0.866 | -33.8 |
| Cc1nc2cc(NC(=O)c3ccco3)ccc2n1C | 47.6 | 48 | 30.3 | 32.8 | -8.74 | 21.3 |
| CN1C[C@@H]2[C@@H]3C(=O)N(Cc4ccccc4)C(=O)[C@@H]3[C@](Cc3ccccc3)(C1=O)N2C(=O)c1ccc(C(C)(C)C)cc1 | 74.5 | 47.9 | -1.09 | 15.8 | 7.44 | -17 |
| CCc1ccc(-c2ccc(SCC(=O)NCC3CCCO3)nn2)cc1 (configuration not stated) | 52.9 | 62.2 |  |  |  |  |
| COc1cccc(C(=O)Nc2ccc(C3CC3(Cl)Cl)cc2)c1 (configuration not stated) | 47 | 46.5 | 12.6 | 30.2 | 5.52 | 21.8 |
| Nc1nc(Nc2ccc(Cl)cc2)nc2ccccc12 | 84.4 | 83.5 |  |  |  |  |
| COc1ccc2c(c1OC)C(=O)N(c1cccc(C)c1)C2 | 66.9 | 57.9 |  |  |  |  |
| COc1ccc(C(=O)/C=C/Nc2cc(C)ccn2)cc1 | 66.9 | 52.5 |  |  |  |  |
| Cc1ccn2cc(-c3cccc(NC(=O)CCC(=O)O)c3)nc2c1 | 70.5 | 60.1 |  |  |  |  |
| C(=N\NC1=Nc2cccc3cccc1c23)/c1ccccc1 | 34.3 | 14.2 |  |  |  |  |
| CC(C)c1onc(C(=O)N2CCN(c3ccc(F)cc3)CC2)c1[N+](=O)[O-] | 78.8 | 87.6 |  |  |  |  |
| Nc1nc(N)c2cc(Sc3ccc(Cl)cc3)ccc2n1 | 70.7 | 75.5 |  |  |  |  |
| Cc1ccn2cc(C(=O)Nc3ccc4c(c3)OCCO4)nc2c1 | 58.2 | 50.8 | 38.4 | 40.7 | 47.9 | 50.7 |
| COc1ccc(NC(=O)c2ccc(OC)cc2)cc1 | 54.2 | 42.5 |  |  |  |  |
| C/C(=N\NC(=O)c1ccn(C)n1)c1cccc(NC(=O)c2ccc(C)s2)c1 | 48.5 | 45.5 |  |  |  |  |

| SMILES | activity [1] [%] | activity [2] [%] | activity, % sensitization [3] [%] | activity, % sensitization [4] [%] | activity, % sensitization [5] [%] | activity, % sensitization [6] [%] |
| --- | --- | --- | --- | --- | --- | --- |
| CC(C)Cc1nc2oc3c(Cl)ncnc3c2c2c1CCCC2 | 55.5 | 49.8 | -5.07 | -15 | -9.85 | -8.86 |
| Cn1nnc(NC(=O)c2ccc(C(C)(C)C)cc2)n1 | 58.1 | 51.8 | 47.5 | 61.4 | -4.98 | 39.7 |
| O=C(CCl)N=c1sccn1Cc1ccccc1Cl | 99.6 | 98.9 |  |  |  |  |
| Cc1ccc(NC(=O)c2ccc3nsnc3c2)c(Cl)c1 | 60.6 | 58.2 |  |  |  |  |
| COc1ccc(C(=O)/C=C2\C(=O)Nc3ccc(Br)cc32)cc1 | 49.3 | 77.4 |  |  |  |  |
| C=C(C)c1cc2c(ccc3ccc(=O)oc32)o1 | 92.6 | 91 |  |  |  |  |
| COc1ccccc1C=NNC(=O)NN=Cc1ccccc1OC | 61 | 46.5 | 42.5 | 48.3 | 54.1 | 35.8 |
| COc1cc2c(cc1OC)C(c1ccccc1)N(C(=O)CCl)CC2 (configuration not stated) | 98.3 | 92.4 |  |  |  |  |
| CC(=O)n1cc(N(C(=O)CCl)c2ccc(Cl)cc2)c2ccccc21 | 98.5 | 98.9 |  |  |  |  |
| Cc1ccc(-c2nc(N/N=C/c3ccncc3)c3ccccc3n2)cc1 | 98 | 96.7 |  |  |  |  |
| COc1ccc(NS(=O)(=O)c2cccc(C(=O)N/N=C/c3c(F)c(F)c(F)c(F)c3F)c2)cc1 | 77.2 | 47.5 | 7.56 | 35.1 | -2.02 | 41.3 |
| COc1ccc(-c2nc(-c3ccc(NC(=O)c4ccncc4)cc3)no2)cc1OC | 70.5 | 47.2 | -12.9 | -17.5 | 2.44 | -14.5 |
| CSc1nc(N)n2nc(-c3ccc(Cl)cc3)cc2n1 | 63.9 | 45.2 | -2.8 | -10.2 | 0.419 | -17.1 |
| CCN(CC)c1ccc(/C=N/NC(=O)c2ccco2)cc1 | 56.5 | 53.3 | 25 | 39.3 | 34 | 23.6 |
| Cc1cc(N/N=C/c2ccccc2)nc(NCc2ccccc2)n1 | 53.9 | 41.1 | 30.4 | 39.6 | 5.63 | 26.4 |
| CN(C)c1ccc(N/C=C/C(=O)c2ccco2)cc1 | 62.6 | 22.4 | 53.8 | 49.4 | 18.4 | 43.5 |
